Gli-Sufu antag = Gli-Sufu pathway antagonism; Sufu-KO-LIGHT fibroblasts, Gli luciferase reporter luminescence; inhibition, % at 5 µM; 340,000 compounds, 0.74% hits; AID 588413;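 active means inhibition above about 55%, limit read from the data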
MPTP inh = blocks calcium-induced mitochondrial swelling; isolated mouse mitochondria, Ca2+ swelling absorbance, 30 min; inhibition, % at 10 µM; 360,000 compounds, 1.4% hits;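 active means inhibition of 50% or more, scaled per plate between neutral and stimulator controls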
Mdm2 MdmX PPI = disrupts the human Mdm2-MdmX interaction; O15151+Q00987; SaOS-2 split-luciferase Mdm2/MdmX complementation, luminescence; inhibition, % at 8 µM; 330,000 compounds, 3% hits; AID 485346;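 active means inhibition of at least 50% at 8 µM in the primary screen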
Beta apoptosis = beta cell apoptosis inhibition | INS-1E cytokine-induced death, ATP luminescence, 48 h; percent of positive-control rescue, neutral wells zero | protection from apoptosis, % (no concentration beside the values) | 300,000 compounds, 0.8% hits;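 active means Every replicate reaches about 75%, or at least half do and their mean reaches it too, limit read from the data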;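 further: higher means more ATP so stronger rescue from cytokine killing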
CSC inhib = blocks cancer stem cells; 300,000 compounds, 1.1% hits; cancer stem cell-like cells viability, luminescence; inhibition, % at 7.5 µM; in the data active means inhibition above about 75%; tested in HMLE shEcad cells
NR3A LBD binder = modulates the human NR3A ligand-binding domain. AID 1259313. NR3A LBD differential scanning fluorimetry, Tm shift; 0% = protein alone, 100% = glycine-bound protein. Tm shift relative to glycine control, % at 25 µM. 340,000 compounds, 2.5% hits;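 active means melting temperature shift of at least 10% of the positive control shift, at one fixed dose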
Mdm2-MdmX conf = human Mdm2/MdmX binding inhibition, confirmed. shares compounds with Mdm2 MdmX PPI. luminescent assay. 10,000 compounds, 55% hits. inhibition, % at 8 µM; in the data active means inhibition above about 40%
Full FLuc ctr = full-length luciferase inhibition in Mdm2/MdmX counter-screen | 6,200 compounds, 77% hits | shares compounds with Mdm2 MdmX PPI | inhibition, % at 8 µM | SaOS-2 full-length luciferase counterscreen, luminescence | AID 504607;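 active means mean inhibition at 8 µM reaching about 37%, which flags the compound as non-specific, limit read from the data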;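 further: p53-null SaOS-2 cells with luciferase driven by a doxycycline-inducible promoter; compound on cells about two nights before reading with doxycycline added after day one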
Numbers stand for hits; – = inactive; ? = inconclusive; · = no result given. The list is not random: actives were taken first. Their share in the collection is about 6.6%.

SMILES	Gli-Sufu antag	MPTP inh	Mdm2 MdmX PPI	Beta apoptosis	CSC inhib	NR3A LBD binder	Mdm2-MdmX conf	Full FLuc ctr
CN(C)CCN1CCN(C2CN(Cc3cn(Cc4ccc(F)cc4)nn3)S(=O)(=O)C2)CC1 (stereo not given)	·	–	·	·	·	·	·	·
O=C(Nc1ccccc1N1CCCCC1)c1ccc(-c2cc(Cl)ccc2Cl)o1	–	–	50	–	–	–	–	·
NC(=O)c1oc2ccccc2c1NC(=O)c1ccc([N+](=O)[O-])o1	–	–	64.9	–	·	–	55.4	–
COc1ccccc1CCNC(=O)C1CCC(=O)N(Cc2cccc(F)c2)C1 (stereo not given)	–	–	–	·	·	–	·	·
COC(=O)c1ccc(COc2ccc(-c3nnn(CC(N)=O)n3)cc2)cc1	–	–	55.6	–	–	–	–	·
CC(=O)c1cccc(NC(=O)c2ccc(NS(C)(=O)=O)cc2)c1	–	–	–	·	–	–	·	·
CSc1ccccc1NC(=O)COc1ccc(Cl)cc1C	–	–	–	–	–	–	·	·
CC(C)N(C(=O)[C@H]1C[C@H](CC(=O)NCCCN(C)C)C(=O)N2CCc3c([nH]c4cc(-c5ccco5)ccc34)[C@]12C)C(C)C	–	–	63.3	·	·	–	–	·
c1ccc(-c2cc(NCCN3CCCCC3)c3ccccc3n2)cc1	–	–	56.9	·	·	–	46.5	51.0
CC(=O)NC1=CC(=C[N+](=O)[O-])C=C1O	–	–	·	·	·	–	·	·
CCCCN(C(=O)c1c(C)noc1C)c1c(N)n(CCC)c(=O)[nH]c1=O	–	–	–	–	–	–	·	·
Cc1ccccc1NC(=S)NCc1ccc2c(c1)cc(C)n2C	–	–	68	–	–	–	48	62
Nc1ncnc(N2CCc3ccccc32)c1[N+](=O)[O-]	–	–	82	–	–	–	85	52
COC(=O)c1sccc1NC(=O)Cc1ccc(Br)cc1	–	–	–	–	–	11.6	·	·
COc1cc(Cl)c(C)cc1NCC(=O)Nc1cccc(S(=O)(=O)N2CCCC2)c1	–	–	51	–	·	–	–	·
CC1(c2ccc([N+](=O)[O-])cc2)Nc2ccccc2S1 (stereo not given)	–	–	–	–	–	–	·	·
Cc1ccc(C(=O)NNC(=O)c2ccccc2O)cc1S(=O)(=O)N1CCCCC1	–	–	–	·	–	–	·	·
CCOC(=O)C1(C)CCN1C(=O)c1ccccc1C(F)(F)F (stereo not given)	·	–	·	·	·	·	·	·
COc1cc(/C=C/C(=O)c2ccc([N+](=O)[O-])o2)ccc1O	–	–	100	115	–	–	100	–
Cc1cccc(NC(=O)CSc2nc3ccccc3nc2N2CCCC2)c1	–	–	85	–	–	–	45	81
CCOc1cc(S(=O)(=O)N2CCN(C(=O)c3ccco3)CC2)ccc1F	–	–	–	–	–	–	·	·
COc1ccc(NC(=O)c2cc(-c3cc(Cl)ccc3OC)n[nH]2)c(OC)c1	·	–	·	·	·	·	·	·
Cc1cc(NC(=O)c2ccc(C#N)cc2)n(-c2ccccn2)n1	–	–	63	–	–	–	–	·
Oc1ccccc1C=NN=CC=Cc1ccccc1	–	–	·	·	·	–	·	·
COc1cccc(-c2cc(C(=O)Nc3cc(C)nn3-c3ccccc3)no2)c1	–	–	65	–	–	–	–	·
SMILES	Gli-Sufu antag	MPTP inh	Mdm2 MdmX PPI	Beta apoptosis	CSC inhib	NR3A LBD binder	Mdm2-MdmX conf	Full FLuc ctr
CC1=C2CCCC[C@@]23C2C(=O)N(C)C(=O)[C@@H]2ON3OC1 (stereo not given in full)	·	–	·	·	·	·	·	·
CCn1c2ccccc2c2cc(Nc3cc(C)nc4ncnn34)ccc21	62	–	83	–	–	–	72	109
COc1ccc(C(=O)N=C2SC3CS(=O)(=O)CC3N2Cc2ccc(F)cc2)cc1 (stereo not given)	–	–	51.0	–	–	–	40.9	65.1
Cc1cc([N+](=O)[O-])nn1CC(=O)N(C)C1CCCCC1	–	–	–	–	·	–	·	·
O=C1NC[C@H](Cc2ccccc2)N(CC2CCN(CC3CCCC3)CC2)C1=O	–	–	·	·	·	–	·	·
COc1cc(NC(C)=O)ccc1NC(=O)c1cc2ccccc2o1	–	–	–	–	–	–	·	·
COC(=O)c1[nH]c2c(c1C)C(=O)CC(c1cc(OC)ccc1OC)C2 (stereo not given)	–	–	–	–	–	–	·	·
COC(=O)c1c(-c2ccsc2)sc2ccc(-c3cc(OC)c(OC)c(OC)c3)cc12	–	–	64	–	–	–	–	·
Nc1c(Cl)cc(-c2csc(N3CCCC3c3nc4cc(Cl)c(N5CCCCC5)cc4n3CCCO)n2)cc1Cl (stereo not given)	–	–	84.9	–	–	–	–	·
O=C(CSc1nnnn1-c1ccc(Cl)cc1)Nc1cccnc1Cl	–	–	–	–	·	–	·	·
CCCC(=O)N1CCC1(C)C(=O)NS(=O)(=O)c1ccc(C)cc1 (stereo not given)	·	–	·	·	·	·	·	·
CCCCCc1ccc(-c2cn(Cc3ccc(C(=O)c4ccccc4)cc3)nn2)cc1	–	–	–	–	–	–	·	·
COc1ccc(-c2csc(NC(=O)CSc3nc4ccccc4c(=O)[nH]3)n2)cc1	–	–	50.6	–	·	20.6	–	·
CCc1nc(N=C(N)N)nc2ccccc12	·	·	59.0	–	–	·	–	·
COC(=O)c1cnc(NC(=O)C2(C)CCN2C(=O)C(C)C)s1 (stereo not given)	·	–	·	·	·	·	·	·
NS(=O)(=O)c1ccc(CCNC(=O)C(=O)NCC2OCCN2S(=O)(=O)c2ccc(F)cc2)cc1 (stereo not given)	–	–	–	–	–	–	·	·
CCN1CCN(Cc2ccc(NC(=O)c3ccc(C)c(NC(=O)c4cc(-c5ccc(Br)cc5)n[nH]4)c3)cc2C(F)(F)F)CC1	–	–	99	–	?	–	–	41
O=C(NC1CCOCC1)C1CCC(=O)N(Cc2cccc(C(F)(F)F)c2)C1 (stereo not given)	–	–	–	–	–	–	·	·
Cc1ccc(S(=O)(=O)NC(=O)C2(C)CCN2C(=O)c2cccc(F)c2)nc1 (stereo not given)	·	–	·	·	·	·	·	·
NC(=O)NCCCC(NC(=O)c1ccc(C#CC2(O)CCCCC2)cc1)C(=O)O (stereo not given)	–	–	61.3	–	–	–	–	·
O=C(/C=C/c1cccc(Cl)c1)c1ccc([N+](=O)[O-])o1	–	–	100	135	?	–	100	51
O=[N+]([O-])c1ccc(N2N=C(c3ccccc3)CC2c2ccccc2O)cc1 (stereo not given)	·	–	90	–	102	·	–	104
CCN1C(=O)CC(c2ccccc2)N(C2CCCC2)c2nc(Nc3ccc(C(=O)NC4CCN(C)CC4)cc3OC)ncc21 (stereo not given)	–	–	98	–	·	–	46	78

Compound activity (PubChem BioAssay)
